# From PubChem BioAssay (NCATS)
# Inconclusive results are not listed. Unmarked numbers belong to inactive results. The source made the active and inactive calls. The call rests on the fitted dose curve.
# Experiment: Primary qHTS for inhibitors of SARS-S pseudo-typed particle cell entry (AID 1479145); further: nearly all actives have a fitted effect of over 45% in size
# Conditions: SARS-S pseudotyped particle cell entry, luciferase reporter; series mostly up to 57.1 µM; activity change, negative = inhibition: at the top concentration
# On the % scale 0 is the no-effect control and ±100 the full control effect.
SMILES,"activity change, negative = inhibition",outcome
COc1ccc(C(=O)N2CCN(c3ccc4c(c3)CCC(=O)N4)CC2)cc1OC,-5.51%,
OCC(O)COc1ccc(Cl)cc1 (stereo not drawn),-26.7% [at 171 µM],
CC(=O)OCC(=O)[C@@]12OC3(CCCC3)O[C@@H]1C[C@H]1[C@@H]3CCC4=CC(=O)C=C[C@]4(C)[C@@]3(F)[C@@H](O)C[C@@]12C,,inactive
O=S(O)CNc1ccc(S(=O)(=O)c2ccc(NCS(=O)O)cc2)cc1,-6.89%,
CN(C(=O)CO)c1c(I)c(C(=O)NCC(O)CO)c(I)c(C(=O)NCC(O)CO)c1I (stereo not drawn),-10.8%,
CC(Oc1ccccc1)C(=O)N[C@@H]1C(=O)N2[C@@H]1SC(C)(C)[C@@H]2C(=O)O (stereo partly drawn),,inactive
CC(=O)NC(C=O)C(O)C(O)[C@H](O)CO (stereo partly drawn),,inactive
CNC(=O)C[C@@H](N)C(=O)N[C@@H](C(=O)N[C@@H]1C(=O)N2[C@@H]1SC(C)(C)[C@@H]2C(=O)O)c1ccc(O)cc1,-34.8%,
C[C@@H]1C[C@H]2[C@@H]3C[C@H](F)C4=CC(=O)C=C[C@]4(C)[C@@]3(F)[C@@H](O)C[C@]2(C)[C@@]1(O)C(=O)COC(=O)C(C)(C)C,,inactive
CN(C)C=Nc1c(I)cc(I)c(CCC(=O)O)c1I,2.24%,
Nc1nc(CC(=O)Nc2ccc(CCNC[C@H](O)c3ccccc3)cc2)cs1,,inactive
CCCCC(CC)COC(=O)c1ccc(Nc2nc(Nc3ccc(C(=O)OCC(CC)CCCC)cc3)nc(Nc3ccc(C(=O)OCC(CC)CCCC)cc3)n2)cc1 (stereo not drawn),-21.8%,
CCCCC[C@H](O)/C=C/[C@@H]1[C@@H](C/C=C/CCCC(=O)O)[C@@H](O)C[C@H]1O,-21.3%,
